KDM4E inh – qHTS Assay for Inhibitors of Human Jumonji Domain Containing 2E (JMJD2E). Lysine-specific demethylase 4E (Homo sapiens), B2RXH2. AID 2147, 2009. hit rate 1.6% among 230,000. JMJD2E catalytic domain, FDH-coupled NADH fluorescence (FDH is formaldehyde dehydrogenase). Potency, µM (highest dose often 57.1 µM), inactives show at the highest dose activity change, negative = inhibition, usual class: inhibitors; active = well fitted inhibition curve with a large enough effect, not every such curve was filed as active; inconclusive = small, poorly fitted or top-dose-only effect, or another doubt; inactive = no such curve, though single readings can be large or run the other way;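 also: potency is read from the fitted curve at half-maximal effect; 0% = wells with enzyme and -100% = buffer wells without enzyme; nearly all actives have a fitted effect of over 50% in size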
Lamin A splicing – qHTS Assay for Modulators of Lamin A Splicing; HeLa LMNA splicing GFP/RFP minigene ratio, 48 h; AID 1487, 2009; hit rate 0.01% among 200,000; Potency, µM (top dose mostly 46.1 µM), without a hit: top-dose ratio change, negative = inhibition, usual class: inhibitors; active = well fitted inhibition curve with a large enough effect in the signal ratio, with a control signal flat, not every such curve was filed as active; inconclusive = small, poorly fitted or top-dose-only effect, or effect the other way, or a change in a side signal; the % refers to the signal ratio; also: potency is read from the fitted curve at half-maximal effect; % is scaled to controls: 0 for no effect and ±100 for the full control effect
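S3 HeLa stable clones carrying a lamin A-EGFP splicing minigene plus DsRed2 were seeded at 600 cells/well in Opti-MEM with 2% FBS, pin-dosed and incubated 48 h at 37°C. Acumen cytometry (488 nm) gave the GFP/RFP total-intensity ratio.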
G9a block – qHTS Assay for Inhibitors of Histone Lysine Methyltransferase G9a; Potency, µM (series often up to 102 µM), inactives show at the top dose activity, negative = inhibition, actives largely listed as inhibitors; Histone-lysine N-methyltransferase EHMT2 (Homo sapiens), Q96KQ7; hit rate 8.8% among 350,000; G9a H3K9 monomethylation, AlphaScreen, 2 h; also: potency is read from the fitted curve at half-maximal effect; % is scaled to controls: 0 for no effect and ±100 for the full control effect; nearly all actives have a fitted effect of over 75% in size
Target sequence (Q96KQ7 913-1193 limits assumed): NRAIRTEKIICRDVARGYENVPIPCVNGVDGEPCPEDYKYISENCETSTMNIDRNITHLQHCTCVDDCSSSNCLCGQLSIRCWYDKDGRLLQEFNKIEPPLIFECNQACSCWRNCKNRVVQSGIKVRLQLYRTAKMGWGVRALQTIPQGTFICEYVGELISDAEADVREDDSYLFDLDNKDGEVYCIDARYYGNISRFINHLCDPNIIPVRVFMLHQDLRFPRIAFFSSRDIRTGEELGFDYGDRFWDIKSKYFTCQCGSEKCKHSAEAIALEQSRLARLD
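AlphaScreen read-out: biotin-H3K9 peptide (500 nM) methylation by 20 nM enzyme with 20 uM SAM, 2 h at room temperature after 15 min compound preincubation; anti-monomethyl H3K9 antibody plus donor/acceptor beads, 10 min dark.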
ALDH1A1 block – qHTS Assay for Inhibitors of Aldehyde Dehydrogenase 1 (ALDH1A1); Aldehyde dehydrogenase 1A1 (Homo sapiens), P00352; Purified ALDH1A1, NADH fluorescence, propionaldehyde substrate; Potency, µM (titrated, usually from 75.3 µM), for the others: at the top dose activity, negative = inhibition, most hits filed as inhibitors; hit rate 7.3% among 220,000; AID 1030, 2008; active = well fitted inhibition curve with a large enough effect, not every such curve was filed as active; inconclusive = small, poorly fitted or top-dose-only effect, or another doubt; inactive = no such curve, though single readings can be large or run the other way;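 also: potency is read from the fitted curve at half-maximal effect; plate controls were no enzyme wells and a reference inhibitor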
Target sequence (P00352 whole entry, looked up): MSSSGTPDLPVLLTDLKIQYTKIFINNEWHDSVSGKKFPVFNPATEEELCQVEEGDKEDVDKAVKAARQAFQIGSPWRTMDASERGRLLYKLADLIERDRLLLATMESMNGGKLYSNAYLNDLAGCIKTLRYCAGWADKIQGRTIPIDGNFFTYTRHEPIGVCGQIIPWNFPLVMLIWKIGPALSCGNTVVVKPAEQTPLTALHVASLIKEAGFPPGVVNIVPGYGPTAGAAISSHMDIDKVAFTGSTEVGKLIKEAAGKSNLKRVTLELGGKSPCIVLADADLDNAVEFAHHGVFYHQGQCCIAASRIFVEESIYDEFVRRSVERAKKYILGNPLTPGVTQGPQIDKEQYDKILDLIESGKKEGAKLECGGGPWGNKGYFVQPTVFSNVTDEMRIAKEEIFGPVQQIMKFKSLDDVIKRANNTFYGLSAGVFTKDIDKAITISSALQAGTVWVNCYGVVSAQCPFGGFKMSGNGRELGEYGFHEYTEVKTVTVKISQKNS
miR-21 act – qHTS Assay for Modulators of miRNAs and/orActivators of miR-21 | 340,000 tested, under 10 active | HeLa miR-21 FLuc reporter, luciferase, 48 h | Potency, µM (top dose mostly 38.3 µM), for inactives: at the highest dose activity change, positive = activation, hits mostly activators | AID 2288, 2010;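 also: % of control where 0% means no effect; miR-21 action dims this reporter so a rising signal means less miR-21 action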
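Luminescence from a firefly luciferase reporter carrying a miR-21 binding site downstream, stably expressed under a CMV promoter in HeLa cells that make miR-21 endogenously, reports miRNA modulation after 48 h compound exposure up to approximately 40uM final.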
Sfp inh – qHTS Assay for Inhibitors of Bacillus subtilis Sfp phosphopantetheinyl transferase (PPTase); 4'-phosphopantetheinyl transferase ffp (Bacillus subtilis), Q9F4F7; Biochemical Sfp PPTase activity, qHTS; Potency, µM, without a hit: largest response in the series, negative = inhibition, usual class: inhibitors; hit rate 3.5% among 310,000; AID 1490, 2009;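 also: the enzyme is Sfp with the accession as filed and its product quenches rhodamine fluorescence; potency is read from the fitted curve at half-maximal effect; 0% = enzyme reaction without inhibitor and -100% = no enzyme wells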
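Fluorescence-quenching assay with 15 nM Sfp, 5 uM rhodamine-CoA and 12.5 uM BHQ-2-labelled ybbR peptide in pH 7.6 Hepes/MgCl2 buffer. Enzyme was pre-incubated with compound for 15 min at room temperature. Rate was taken from the 30-min fluorescence change (525/598 nm).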
* hit, by the source's call; ? = inconclusive; / = no result given; ! = repeats disagree; [ ] = remark or other dose. Shown are actives, neighbours in structure and some others; about 13% of the full set was active somewhere. Unless noted, calls follow the shape of the dose curve; as a rule, active = well fitted curve in the direction sought with a large enough effect; inconclusive = small, poorly fitted or top-dose-only effect, or another doubt; inactive = no such curve, though single readings can be large; an effect the other way counts as inactive or inconclusive.

SMILES	KDM4E inh	Lamin A splicing	G9a block	ALDH1A1 block	miR-21 act	Sfp inh
CCOc1ccc(OCCn2ccnc2)cc1	?	11%	10µM*	?	-8%	?
Cc1ccc(C)c(C(=O)Cn2ncc(Cl)c(Cl)c2=O)c1	11%	?	-39%[59 µM]	14µM*	?	-8%
COc1ccc(/C=N/Nc2cc(C)nc(N3CCOCC3)n2)cc1	-6%	/	-45%	/	-7%	1%
CN(C)c1cc[n+](CC(=O)Nc2ccc(Oc3ccccc3)cc2)cc1	-2%	?	7%	-6%	?	7%
O=C(NC1CCCCC1)c1ccc(CSc2nc3ccncc3n2Cc2cccc(F)c2)cc1	/	/	3%[59 µM]	/	?	/
Cc1cccc(C)c1NC(=O)CN(CC(=O)O)CC(=O)O	/	/	-7%[12.7 µM]	/	/	45µM*
COC(=O)C1=C(C)NC(=O)NC1c1ccc([N+](=O)[O-])o1 (stereo not drawn)	-5%	-4%	18%[59 µM]	7%	-2%	4%
COc1ccc(NC(=O)[C@@H](c2ccccc2)N2Cc3ccccc3C2=O)cc1OC	/	/	-30%[59 µM]	/	-8%	/
Fc1cnc(N2CCN(c3ccccc3)CC2)nc1N1CCN(c2ccccc2)CC1	-3%	5%	50µM*	?	-10%	?
Cc1ccc(S(=O)(=O)N2CCN(CC(=O)NC3CCCc4ccccc43)CC2)c(C)c1 (stereo not drawn)	-1%	?	?	13µM*	2%	-19%
O=C(CNCC1CCCO1)N1CCCCCC1 (stereo not drawn)	?	?	25µM*	?	-1%	?
C[N+]1(CC(=O)NNc2c3ccccc3nc3ccccc23)CCOCC1	-16%	?	50µM*	1%	1%	3%
CC(=O)Nc1ccc(Nc2nc(-c3cc4ccccc4oc3=O)cs2)cc1	/	/	?	/	-20%	-7%
COc1cc(C(=O)OCC(=O)NCCC2=CCCCC2)ccc1OCC(C)C	/	/	22%[2.33 µM]	/	/	/
CCCC/C=C/C(NC(=O)Oc1cccc(C(F)(F)F)c1)c1ccccc1 (stereo not drawn)	4%	/	/	-9%	/	18%
COc1ccc(OC)c(NC2c3ncccc3C(=O)N2Cc2ccco2)c1 (stereo not drawn)	1%	2%	50µM*	?	-4%	-7%
O=C(CCCN1C(=O)c2cccc3cccc(c23)C1=O)N1CCN(c2ncccn2)CC1	-10%	13%[46 µM]	/	28µM*	-2%	1%
COc1cc(C2Nc3cccc4cccc(c34)N2)cc(OC)c1OC(C)=O	-6%	-5%	13µM*	?	0%	-26%
Cc1ccc2c(C)nc(Nc3nc(CSc4nnnn4-c4ccccc4)cc(=O)[nH]3)nc2c1	5%	-5%	-50%[12.7 µM]	4µM*	-2%	-1%
COc1cccc(NCc2ccc([N+](=O)[O-])s2)c1	?	-1%	13µM*	-12%	-3%	-24%
COC(=O)N1CCC[C@@]2(CCN(c3ccccn3)C2)C1	/	/	-7%[12.7 µM]	?	/	29%
Cc1ccc(C)c(OCC(=O)Nc2ccc(S(=O)(=O)Nc3ccccn3)cc2)c1	?	4%	50µM*	?	-11%	-3%
COc1ccccc1/C=C/C=N/N1CCN(Cc2ccc(Cl)cc2)CC1	?	-7%	?	18µM*	13%	-22%
COc1c(Cl)ccc(Cl)c1C(=O)OCC(=O)O	6%	-1%	-6%[59 µM]	22µM*	-8%	7%
CC1(C)CC(=O)c2sc(NC(=O)C3COc4ccccc4O3)nc2C1 (stereo not drawn)	?	-2%	?	16µM*	-45%	16%
SMILES	KDM4E inh	Lamin A splicing	G9a block	ALDH1A1 block	miR-21 act	Sfp inh
COc1ccc(F)cc1S(=O)(=O)NCC1CCCO1 (stereo not drawn)	/	/	3%	/	0%	10%
COC(=O)c1sccc1S(=O)(=O)N(CC(=O)NCc1ccc(C)cc1)c1ccc(C)cc1	/	-10%[46 µM]	1%[59 µM]	/	0%	/
COC(=O)[C@H]1[C@H](C(=O)OC)[C@@H](C(=O)OC)N(c2ccc(OC)cc2)[C@@H]1C(=O)OC	-3%	0%	?	4%	-2%	6%
Cc1sc2nc(SC3CCOC3=O)n(Cc3ccccc3)c(=O)c2c1C (stereo not drawn)	1%	1%[46 µM]	28%[12.7 µM]	16µM*	-2%	-1%
COc1ccc(CN(Cc2ccc(C(=O)O)cc2)C(=S)Nc2ccccc2F)cc1OC	-11%	-8%[46 µM]	-40%	13µM*	5%	50µM*
COc1ccc(CCC(=O)NNC(=S)Nc2cccc(C(C)=O)c2)cc1	17%	-17%[46 µM]	40µM*	-89%	-11%	8%
COc1ccc(C(=O)c2sc(Nc3ccccc3)nc2N)cc1OC	/	/	71µM*	/	19%	-17%
CCOc1ccccc1NC(=O)CCS(=O)(=O)c1ccc2c(c1)CC(C)N2C(C)=O (stereo not drawn)	/	/	25µM*	/	2%	-19%
O=C(Nc1cccc(C(=O)O)c1)/C(=C\c1ccc(F)cc1)NC(=O)c1ccco1	/	/	16%	/	-4%	8%
CN(Cc1ccccc1)C(=O)NC1CCCCC1	-1%	-3%	26%[59 µM]	1%	-15%	-7%
Cc1ccc(-c2cc(C(=O)Nc3ccc(S(=O)(=O)Nc4nc(C)cc(C)n4)cc3)c3ccccc3n2)cc1	?	?	50µM*	-12%	2%	0%
COc1cc(/C=N/S(=O)(=O)CCc2ccccc2)ccc1O	-3%	2%	13%[59 µM]	28µM*	1%	27%
O=C(COc1ccccc1[N+](=O)[O-])Nc1ccccc1N1CCCC1	-6%	0%[46 µM]	45µM*	-15%	-21%	20µM*
CC1(c2ccc(Cl)cc2)NC(=O)N(CC(=O)NCCC2=CCCCC2)C1=O (stereo not drawn)	/	/	0.89µM*	/	/	/
CCCCN(C(=O)CSc1nnc2ccccn12)c1c(N)n(Cc2ccccc2)c(=O)[nH]c1=O	-2%	6%	?	3%	-1%	-5%
O=C(NC1CCCC1)C(c1ccncc1)N(Cc1cccs1)C(=O)c1csnn1 (stereo not drawn)	?	-2%	?	3.5µM*	-2%	20µM*
CSc1cccc(NS(=O)(=O)c2ccc3[nH]cc(C(=O)N4CCCCCC4)c(=O)c3c2)c1	/	/	?	/	-4%	/
COc1cccc(OC)c1C(=O)Nc1sc2c(c1C(N)=O)CCN(Cc1ccccc1)C2	/	/	79µM*	/	3%	-10%
CCOC(=O)NC1(NC2CCCCC2)Oc2ccccc2O1	-28%	-1%	4µM*	?	-14%	56µM*
COc1ccc(C(=O)OCC(=O)NCc2ccc3c(c2)OCO3)cc1[N+](=O)[O-]	8%	-4%	22%[59 µM]	5µM*	-5%	13%
Cc1ccc(C)c(-n2c3nc(=O)[nH]c(=O)c-3cc3cc([N+](=O)[O-])ccc32)c1	0%	11µM*	10µM*	?	?	50µM*
